Reference: PubChem BioAssay (NCATS)
Results filed as inconclusive are left out. The source made the active and inactive calls. Calls come from the whole dose curve; as a rule, active = well fitted curve in the direction sought with a large enough effect; inconclusive = small, poorly fitted or top-dose-only effect, or another doubt; inactive = no such curve, though single readings can be large; an effect the other way counts as inactive or inconclusive.

Legend:
[1] = Quantitative High-Throughput drug screen in 47 multiple myeloma cell lines against the NCATS MIPE library collection: FR4_PLB cell viability assay (AID 1918924; note: nearly all actives have a fitted effect of over 35% in size)
Summary of the method: (§1)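 Viability readout: CellTiter-Glo luminescence following 5 min room-temperature incubation with reagent. Prior exposure: 48 h, 37C, humidified 5% CO2, 500 cells per well.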

[2] = Quantitative High-Throughput drug screen in 47 multiple myeloma cell lines against the NCATS MIPE library collection: Delta47_JCRB cell viability assay (AID 1918925; note: nearly all actives have a fitted effect of over 45% in size)
Summary of the method: (§2)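 Myeloma cell lines, 500 cells per well, exposed to MIPE 4.0 library compounds for 48 h at 37C, 5% CO2. Viability from ATP by CellTiter-Glo luminescence; normalised to DMSO (100%) and media-only (0%) wells.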

[3] = Quantitative High-Throughput drug screen in 47 multiple myeloma cell lines against the NCATS MIPE library collection: EJM_DSMZ cell viability assay (AID 1918926; note: nearly all actives have a fitted effect of over 30% in size)
Summary of the method: as §2

[4] = Quantitative High-Throughput drug screen in 47 multiple myeloma cell lines against the NCATS MIPE library collection: ARP1_JJKsccF8 cell viability assay (AID 1918928; note: nearly all actives have a fitted effect of over 40% in size)
Summary of the method: (§3)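 ATP readout (CellTiter-Glo), 48 h drug incubation, 37 °C/5% CO2, 500 cells per well; normalisation to DMSO (100%) and media-only (0%) controls.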

[5] = Quantitative High-Throughput drug screen in 47 multiple myeloma cell lines against the NCATS MIPE library collection: ARD_JJKsccE7 cell viability assay (AID 1918929)
Summary of the method: as §2

[6] = Quantitative High-Throughput drug screen in 47 multiple myeloma cell lines against the NCATS MIPE library collection: KMM1_JCRB cell viability assay (AID 1918960); note: nearly all actives have a fitted effect of over 30% in size
Summary of the method: as §3

[7] = Quantitative High-Throughput drug screen in 47 multiple myeloma cell lines against the NCATS MIPE library collection: KHM11_PLB cell viability assay (AID 1918962); note: nearly all actives have a fitted effect of over 35% in size
Summary of the method: as §1

[8] = Quantitative High-Throughput drug screen in 47 multiple myeloma cell lines against the NCATS MIPE library collection: JIM3_ECACC cell viability assay (AID 1918963; note: nearly all actives have a fitted effect of over 35% in size)
Summary of the method: as §1

[9] = Quantitative High-Throughput drug screen in 47 multiple myeloma cell lines against the NCATS MIPE library collection: JIM1_ECACC cell viability assay (AID 1918964)
Summary of the method: as §2

[10] = Quantitative High-Throughput drug screen in 47 multiple myeloma cell lines against the NCATS MIPE library collection: JJN3_DSMZ cell viability assay (AID 1918966; note: nearly all actives have a fitted effect of over 50% in size)
Summary of the method: as §2

[11] = Quantitative High-Throughput drug screen in 47 multiple myeloma cell lines against the NCATS MIPE library collection: H1112_PLB cell viability assay (AID 1918967; note: nearly all actives have a fitted effect of over 30% in size)
Summary of the method: as §2

[12] = Quantitative High-Throughput drug screen in 47 multiple myeloma cell lines against the NCATS MIPE library collection: Karpas25_ECACC cell viability assay (AID 1918968; note: nearly all actives have a fitted effect of over 35% in size)
Summary of the method: as §2

[13] = Quantitative High-Throughput drug screen in 47 multiple myeloma cell lines against the NCATS MIPE library collection: KMS27_JCRB cell viability assay (AID 1918970); note: nearly all actives have a fitted effect of over 30% in size
Summary of the method: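 ATP-based viability (CellTiter-Glo luminescence) is measured in cells treated 48 h with approved and investigational drugs at 37 °C. Controls are DMSO-only wells for full viability and media-only wells for none.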

[14] = Quantitative High-Throughput drug screen in 47 multiple myeloma cell lines against the NCATS MIPE library collection: KMS12BM_JCRB cell viability assay (AID 1918971); note: nearly all actives have a fitted effect of over 35% in size
Summary of the method: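 We plated 500 myeloma cells per well, pinned in MIPE 4.0 compounds, and incubated for 48 hours at 37C. ATP was then quantified with CellTiter-Glo, with DMSO and media-only wells defining 100% and 0%.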

[15] = Quantitative High-Throughput drug screen in 47 multiple myeloma cell lines against the NCATS MIPE library collection: KMS12PE_JCRB cell viability assay (AID 1918972); note: nearly all actives have a fitted effect of over 30% in size
Summary of the method: (§4)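 Approved and investigational drugs from MIPE 4.0 were added by pin tool to 500 cells per well. After 48 hours at 37C, ATP-based CellTiter-Glo luminescence indicated remaining viability.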

[16] = Quantitative High-Throughput drug screen in 47 multiple myeloma cell lines against the NCATS MIPE library collection: KMS20_JCRB cell viability assay (AID 1918973); note: nearly all actives have a fitted effect of over 45% in size
Summary of the method: as §2

[17] = Quantitative High-Throughput drug screen in 47 multiple myeloma cell lines against the NCATS MIPE library collection: INA6_PLB cell viability assay (AID 1918965; note: nearly all actives have a fitted effect of over 55% in size)
Summary of the method: as §4

[18] = Quantitative High-Throughput drug screen in 47 multiple myeloma cell lines against the NCATS MIPE library collection: Karpas620_DSMZ cell viability assay (AID 1918959); note: nearly all actives have a fitted effect of over 30% in size
Summary of the method: as §1

[19] = Quantitative High-Throughput drug screen in 47 multiple myeloma cell lines against the NCATS MIPE library collection: Karpas417_ECACC cell viability assay (AID 1918961); settings: Karpas417 myeloma viability, CellTiter-Glo ATP luminescence, 48 h; viability (% of DMSO): at 45.8 µM (top of the series)
Summary of the method: as §4

Measured: Potency
Potency is the fitted concentration of half-maximal effect.

CCN1CCN(CC(=O)Nc2ccc(-c3cccc4c(=O)cc(N5CCOCC5)oc34)c3sc4ccccc4c23)CC1
active: [1] 1480 nM | [2] 418 nM | [3] 13200 nM | [4] 264 nM | [5] 11.8 nM | [6] 132 nM | [7] 52.6 nM | [8] 1180 nM | [9] 469 nM | [10] 3720 nM | [11] 6620 nM | [12] 264 nM | [13] 418 nM | [14] 1050 nM | [15] 2350 nM | [16] 1180 nM

Cc1[nH]c2ccccc2c1CCNCc1ccc(C=CC(=O)NO)cc1
active: [1] 46.9 nM | [2] 52.6 nM | [3] 148 nM | [4] 41.8 nM | [6] 52.6 nM | [7] 148 nM | [8] 235 nM | [17] 13.2 nM | [10] 93.5 nM | [11] 105 nM | [14] 59 nM | [15] 52.6 nM

CC(C)(C)c1cnc(CSc2cnc(NC(=O)C3CCNCC3)s2)o1
active: [1] 93.5 nM | [2] 264 nM | [3] 105 nM | [4] 209 nM | [5] 235 nM | [18] 372 nM | [6] 187 nM | [19] 132 nM | [7] 74.3 nM | [17] 235 nM | [10] 83.3 nM | [11] 469 nM | [12] 209 nM | [13] 209 nM | [14] 132 nM | [15] 526 nM | [16] 74.3 nM

c1cc(-c2cnn3cc(-c4ccc(OCCN5CCCCC5)cc4)cnc23)ccn1
inactive: [5] | [18] | [6] | [13] | [15]
active: [1] 11800 nM | [2] 2090 nM | [3] 16600 nM | [4] 16600 nM | [7] 1480 nM | [8] 3720 nM | [10] 8330 nM | [11] 2960 nM | [12] 2960 nM | [14] 16600 nM | [16] 2350 nM

COc1cc(C(=O)NS(=O)(=O)c2ccccc2C)ccc1Cc1cn(C)c2ccc(NC(=O)OC3CCCC3)cc12
inactive: [18] | [19] | [9]
active: [1] 23500 nM | [2] 14800 nM | [3] 16600 nM | [4] 18700 nM | [7] 10500 nM | [8] 16600 nM | [17] 10500 nM | [11] 20900 nM | [12] 8330 nM | [14] 26400 nM | [16] 6620 nM

Cn1cc(-c2[nH]c3cc(NC(=O)[C@H](N)C4CCCCC4)cc4c3c2C=NNC4=O)cn1
active: [1] 296 nM | [2] 935 nM | [3] 526 nM | [4] 7430 nM | [5] 4690 nM | [6] 526 nM | [7] 1480 nM | [8] 5260 nM | [9] 296 nM | [10] 662 nM | [11] 935 nM | [12] 935 nM | [13] 148 nM | [14] 1050 nM | [15] 1180 nM | [16] 935 nM

CC1(C)O[C@@H]2C[C@@H]3[C@H]4C[C@@H](F)C5=CC(=O)C=C[C@]5(C)[C@@]4(F)[C@@H](O)C[C@]3(C)[C@]2(C(=O)CO)O1
inactive: [1] | [2] | [3] | [19] | [7] | [8] | [17] | [10] | [11] | [14]
active: [4] 7.4 nM | [12] 7.4 nM

Cc1ccc(-c2ncn(-c3ccc(Nc4nccc(-c5cccc(N6CCOCC6)c5)n4)cc3)n2)cn1
active: [1] 132 nM | [2] 105 nM | [3] 187 nM | [4] 166 nM | [5] 105 nM | [18] 209 nM | [6] 105 nM | [19] 29.6 nM | [7] 118 nM | [17] 66.2 nM | [10] 235 nM | [11] 105 nM | [13] 46.9 nM | [14] 83.3 nM | [15] 59 nM | [16] 83.3 nM

O=C(O)c1ccc2c(c1)nc(Nc1cccc(Cl)c1)c1ccncc12
active: [1] 5260 nM | [2] 4180 nM | [3] 9350 nM | [4] 9350 nM | [5] 8330 nM | [18] 4180 nM | [6] 4690 nM | [19] 935 nM | [7] 5900 nM | [10] 9350 nM | [11] 6620 nM | [12] 2640 nM | [13] 1660 nM | [14] 10500 nM | [15] 5260 nM

CCC[C@H](NC(=O)C(C#N)=Cc1cccc(Br)n1)c1ccccc1
active: [1] 2640 nM | [2] 1320 nM | [3] 2960 nM | [4] 4180 nM | [18] 6620 nM | [19] 5900 nM | [7] 1320 nM | [8] 1480 nM | [17] 1320 nM | [10] 2090 nM | [11] 2350 nM | [12] 1480 nM | [13] 7430 nM | [14] 2960 nM
